Source: PubChem BioAssay AID2642 (Johns Hopkins Ion Channel Center, 2010)
In all, about 310,000 compounds went through this assay and about 3,900 (1.3%) were called active. This is one part of a sample in which actives are shown more often than they occur.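 The calls were made as follows: active = compounds whose thallium flux B-score, printed positive for inhibition, exceeds three library SD while starting fluorescence stays within three; inactive = the rest.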

molecular target: Potassium voltage-gated channel subfamily KQT member 1 (Homo sapiens) (UniProt P51787); test: KCNQ1 potassium current blockers – cell-based, thallium flux, high-throughput, primary screen (AID 2642); details: CHO-K1 KCNQ1, FluxOR thallium flux fluorescence, at 10 µM; hits give high values;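 also: channel opened by potassium depolarization with thallium stimulus after 20 min compound exposure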
Sequence (P51787 whole entry, looked up): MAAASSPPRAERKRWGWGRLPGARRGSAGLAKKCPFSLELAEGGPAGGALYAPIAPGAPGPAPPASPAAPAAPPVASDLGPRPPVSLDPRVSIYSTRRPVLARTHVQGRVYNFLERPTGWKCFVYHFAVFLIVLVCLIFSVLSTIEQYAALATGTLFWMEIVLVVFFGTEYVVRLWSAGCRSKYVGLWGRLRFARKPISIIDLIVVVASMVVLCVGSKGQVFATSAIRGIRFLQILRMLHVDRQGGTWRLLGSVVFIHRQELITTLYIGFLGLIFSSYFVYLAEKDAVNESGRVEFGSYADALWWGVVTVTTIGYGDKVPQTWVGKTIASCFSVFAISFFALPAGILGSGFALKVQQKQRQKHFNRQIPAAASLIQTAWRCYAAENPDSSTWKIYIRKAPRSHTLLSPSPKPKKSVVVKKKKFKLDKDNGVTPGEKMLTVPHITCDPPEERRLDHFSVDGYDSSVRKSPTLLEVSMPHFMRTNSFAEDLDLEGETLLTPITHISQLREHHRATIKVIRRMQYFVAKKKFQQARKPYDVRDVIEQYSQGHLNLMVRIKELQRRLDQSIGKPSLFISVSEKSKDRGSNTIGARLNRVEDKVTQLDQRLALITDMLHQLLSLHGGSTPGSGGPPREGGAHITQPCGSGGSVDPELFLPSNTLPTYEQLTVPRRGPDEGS

B-score, active:
COCc1cc(C)n(CC(=O)NCC2CCCO2)c(=O)c1C#N (configuration not stated) 6
CCOc1ccc(CN2CCN(Cc3c[nH]c4ccccc34)CC2)cc1 12
C=CCn1c(-c2ccccc2OCC)n[nH]c1=S 6
NS(=O)(=O)c1ccc(NC(=S)Nc2ccc(Br)c(Cl)c2)cc1 8
CCn1c(C)c(C)c2cc(C(=O)N3CCN(c4cccc(C)c4C)CC3)ccc21 10
COc1ccc(S(=O)(=O)NCCCCOc2ccc(Cl)cc2)cc1 9
CC(=O)c1ccccc1OCc1ccc(C(=O)c2ccccc2)cc1 9
N#C/C(=C/c1ccc(N2CCCCC2)o1)C(=O)NCCc1c[nH]c2ccccc12 7
Cn1nc(-c2ccccc2)c(CSc2cccc(Cl)c2)c1Cl 6
Cc1cccc(NC(=O)c2sc(-c3ccccc3)nc2-c2ccc([N+](=O)[O-])cc2)c1 6
COC(=O)c1ccc(NC(=O)Nc2ccc(C)cc2)cc1 7
COc1ccc(Nc2ncnc3sc(-c4ccccc4)cc23)c(OC)c1 7
O=C(CNCCC1=CCCCC1)Nc1ccccc1N1CCCCCC1 12
COc1ccc(Cl)cc1NC(=O)C(C)N1CCc2ccccc21 (configuration not stated) 7
CCN(CC)CC(=O)Nc1sc2c(c1C(=O)c1ccccc1C)CCC2 8
O=C(Nc1nc2ccc([N+](=O)[O-])cc2s1)c1ccc(S(=O)(=O)N2CCCc3ccccc32)cc1 9
CN(C)C(=O)c1ccc2c(c1)C1C3CCC(C3)C1C(c1ccccc1)N2 (configuration not stated) 6
CCCNC(=O)c1ccc(N2CCC3(CC2)CC(c2cccc(Br)c2)=NO3)c(NC(=O)c2ccco2)c1 6
CCNC(=O)c1ccc(OCC(=O)Nc2ccc(F)cc2)c(OC)c1 6
O=[N+]([O-])c1cccc(Nc2c3ccccc3nc3ccccc23)c1 8
COc1ccc(C(=O)C2CCCN(Cc3cccn3-c3ccccn3)C2)c(C)c1 (configuration not stated) 9
O=C(Nc1ccc(Cl)cc1)Nc1ccc(Oc2cccnc2)nc1 8
COc1cc(/C=C(\C#N)c2nc3ccccc3[nH]2)ccc1O 9

B-score, inactive:
Cc1cc(=O)oc2cc(OCC(=O)N3CCN(c4ccc(F)cc4)CC3)c(Cl)cc12
CN(C)/C=C(/C(=O)c1ccc(Cl)cc1)S(=O)(=O)c1ccccc1
Cc1nnc2n1N=C(c1ccc3c(c1)NC(=O)CO3)CS2
Cc1cc(C)cc(NS(=O)(=O)Cc2ccccc2)c1
Cc1ccc(CS(=O)Cc2ccc(C(=O)N3CCOCC3)o2)cc1 (configuration not stated)
Cn1nccc1CNC(=O)c1ccnn1C
COc1ccc(/C=C2\SC(=O)N(CCC(=O)NCCCn3ccnc3)C2=O)cc1
CN(Cc1ccccc1)C(=O)COC(=O)c1ccccc1Nc1ccccc1
CN1CCN(CCCNC(=O)c2ccc(/C=C3\Oc4ccccc4N(Cc4ccc(Cl)cc4)C3=O)cc2)CC1
c1ccc2c(C[n+]3csc4ccccc43)cccc2c1
Cc1ccc(S(=O)(=O)N2CCC3(CC2)OCCO3)c(C)c1
CC(=O)N1c2ccc(S(=O)(=O)N3CCCC(C(=O)NCc4ccc(Cl)cc4)C3)cc2CC1C (configuration not stated)
CCOC(=O)c1nnn(-c2nonc2-n2cccc2)c1CN1CCC(C(=O)OCC)CC1
CCOC(=O)c1cnc2c(c(C)nn2CC)c1Cl
CCOC(=O)c1sc(NC(=O)CSc2ncccn2)c(C#N)c1C
COc1cc(/C=C2\CCCc3c2nc2ccccc2c3C(=O)O)cc(Cl)c1O
COc1ccc(-c2ccc(Nc3ccc(S(=O)(=O)N4CCCC4)cc3)nn2)cc1OC
CCCc1cc(=O)[nH]c(SCC(=O)Nc2sc3c(c2C#N)CCCC3)n1
COc1ccccc1C(=O)NCCC(=O)NC(C)CCc1ccccc1 (configuration not stated)
CCC(C)(C)NC(=O)/C=C/c1cc(OC)c(OC)c(S(=O)(=O)N2CCc3ccccc32)c1
Cc1cccc(NC(=O)c2ccc([N+](=O)[O-])o2)c1
C=CCn1nc(-c2ccccc2)c2c(C)onc2c1=O
COc1cc(C(C(=O)NC2CCCC2)N(Cc2ccccc2)C(=O)c2snc(C(N)=O)c2N)ccc1O (configuration not stated)
CNc1nc2c(C)cccn2c(=O)c1C=Nc1ccc(OC)cc1
COC(=O)CNS(=O)(=O)c1ccc(OC)cc1
CN(C)/C=C(/C(=O)c1ccc(F)cc1)S(=O)(=O)c1ccc(F)cc1
Cc1nnc(SCC(=O)Nc2ncc3c(n2)CC(C)(C)CC3=O)s1
CCS(=O)(=O)C1=NSC2=NC(=O)/C(=C\c3ccc(OS(=O)(=O)c4ccccc4)cc3)C(=N)N21
O=C(CC1C(=O)NCCN1C(=O)c1ccc([N+](=O)[O-])cc1)Nc1cccc(Cl)c1 (configuration not stated)
O=C(CNS(=O)(=O)c1ccccc1)N1CCN(C(=O)c2ccco2)CC1
O=C(N/N=C/C=C/c1ccccc1)C1CC1(c1ccccc1)c1ccccc1 (configuration not stated)
COc1ccc(N2CCN(C(=O)c3ccc(N4CCCCS4(=O)=O)cc3)CC2)cc1
CC(NC(=O)Cn1cc(C(F)(F)F)cc(Cl)c1=O)c1ccccc1 (configuration not stated)
CCOC(=O)c1cn(CC)c2cc(F)c(F)cc2c1=O
COc1ccc(NC(=O)CNC(=O)Cn2ccc3ccccc3c2=O)c(OC)c1
CCOC(=O)c1[nH]ncc1CN1CCCC(C(=O)c2ccc(OC)cc2C)C1 (configuration not stated)
CC(NC(=O)COC(=O)C1CCN(S(=O)(=O)c2ccccc2C(F)(F)F)CC1)c1ccccc1 (configuration not stated)
CCOc1ccc(S(=O)(=O)N2CCC(C(=O)OCc3ccc(OC)cc3)CC2)cc1
CCCCOc1ccc(C(=O)NCC(=O)OCC(=O)N2CCN(S(=O)(=O)c3ccc(C)cc3C)CC2)cc1
O=C(Nc1sc2c(c1C(=O)O)CCC2)c1ccccc1F
CCN(CC)S(=O)(=O)c1ccc(OC(C)C)c(N)c1
COc1ccccc1NC(=O)/C=C/C(N)=O
NC(=O)c1ncc(C(F)(F)F)cc1Oc1ccc(F)cc1
CC(C)NS(=O)(=O)c1ccc(NC(=O)C2CCCCC2)cc1
Cc1cccc(NC(=S)Nc2ccc3cn[nH]c3c2)c1
CNC(=O)C1CC(=O)N(Cc2ccc3c(c2)OCO3)C(=Nc2ccc(F)cc2)S1 (configuration not stated)
O=C(O)CN1CCN(C(c2ccccc2)c2ccccc2)CC1
Cc1c(Cl)cccc1NC(=O)NCCCN1CCCC1=O
COc1cc(N2C(=O)c3ccccc3C2=O)c(Cl)cc1C(=O)OCC(=O)N1CCOCC1
CC1C(=O)Nc2ccc(S(=O)(=O)N3CCN(c4ccccc4F)CC3)cc2NC1=O (configuration not stated)
O=C(CCc1ccccc1)Nc1ncc([N+](=O)[O-])s1
CCOC(=O)c1cccc(NC(=O)C2CCCN(S(=O)(=O)c3cnc[nH]3)C2)c1 (configuration not stated)
CC1=C(C)CC(C(=O)NNC(=O)c2ccccc2O)C(C(=O)O)C1 (configuration not stated)
O=C(COC(=O)c1cccs1)NCc1cccs1
CC(NC(=O)c1cc(=O)[nH]c2ccccc12)c1ccc(F)cc1F (configuration not stated)
CN(C)CCN(C(=O)C1CCCCC1)c1nc2cc3c(cc2s1)OCO3
O=C(CN1C(=O)S/C(=C\c2ccccc2Cl)C1=O)NC1C=CS(=O)(=O)C1 (configuration not stated)
O=S(=O)(c1ccccc1)c1nc(Cc2ccccc2)oc1N1CCOCC1
COCOc1cc(O)c(C(=O)/C=C/c2ccc(OCOC)c(OCOC)c2)c(OCOC)c1
CCOC(=O)C1CCN(C(=O)C2CCN(S(=O)(=O)CC)CC2)CC1
O=C1CCC(=O)N1c1ccc(NCCc2ccccc2F)c([N+](=O)[O-])c1
COc1ccc(S(=O)(=O)N2CCCC(C(=O)NCCCn3ccnc3)C2)cc1OC (configuration not stated)
COc1ccc(-c2cc(C(F)(F)F)nc(NCc3cccnc3)n2)cc1
O=C(NCc1ccncc1)NC12CC3CC(CC(C3)C1)C2
CCOC(=O)N1CCN(c2c(NCCCN3CCCC(C)C3)c(=O)c2=O)CC1 (configuration not stated)
O=C(CN1C(=O)c2ccccc2C1=O)NCc1ccc(C(=O)O)cc1
O=C(Cc1ccsc1)N1CCN(S(=O)(=O)c2cc(C(F)(F)F)cc(C(F)(F)F)c2)CC1
COc1ccccc1C(c1nnnn1CC1CCCO1)N1CCN(c2ccccc2)CC1 (configuration not stated)
COc1ccc(CCNC(=O)c2ccccc2OCc2ccccc2)cc1
NS(=O)(=O)c1ccc(CCNC(=O)CNC(=O)Cc2ccccc2)cc1
CCCN1C(=O)C(Cc2nc3ccccc3c(=O)n2-c2ccccc2)c2cc(C)ccc21 (configuration not stated)
CCCN1CNC(=S)N(CCc2ccccc2)C1
CC1CCCN(S(=O)(=O)c2ccc(N(C(=O)c3cnccn3)C(C(=O)NC3CCCCC3)c3cccs3)cc2)C1 (configuration not stated)
O=C(Nc1ccccc1)N1CCN(C(=O)Nc2ccccc2)CC1
O=C(Nc1nnc(-c2ccccc2)o1)c1cc(-c2cccs2)nc2ccccc12
CCc1cccc(NC(=O)C2CCCN(S(=O)(=O)c3ccc4[nH]c(=O)ccc4c3)C2)c1 (configuration not stated)
CCOc1cc2c(Cl)ncnc2c(OCC)c1OCC
CC(C)CCN1C(=O)c2ccc(C(=O)Nc3cccc(S(N)(=O)=O)c3)cc2C1=O
O=c1c2c(nc3cc(-c4cccc(Cl)c4)[nH]n13)CCCC2
CCC(C)C(NC(=O)C1CCC(=O)N1C(=O)OCc1ccccc1)C(=O)NC(C(=O)N1CCCC1C(N)=O)C(C)CC (configuration not stated)
CSc1nc2ccc(S(=O)(=O)N3CCc4ccccc43)cc2s1
CCN1CC=C2C(C#N)=C(N)C(C#N)(C#N)[C@H](c3ccoc3)[C@H]2C1
COc1ccc(C(=O)OCC(=O)Nc2cccc(C(C)=O)c2)cc1OC
CC(/C=C/c1ccco1)=N/NC(=O)C1COc2ccccc2O1 (configuration not stated)
CC1(C(=O)O)CCC(C(=O)Nc2ccc(Cl)c(Cl)c2)C1(C)C (configuration not stated)
CCOc1cc(CN2CCCC(CO)(Cc3ccc(F)cc3F)C2)ccc1OC (configuration not stated)
CCOc1ccc(-c2cc(C(=O)N/N=C/c3ccc(O)cc3)c3ccccc3n2)cc1
COc1cccc(CN2CCN(Cc3ccc4cccc(F)c4n3)CC2CCO)c1 (configuration not stated)
CCOC(=O)N1CCN(CCC(=O)Nc2ccccc2)CC1
